BAZ2B inh: qHTS Assay for Inhibitors of BAZ2B. AlphaScreen BAZ2B-H3K14Ac peptide displacement. Potency, µM (highest dose often 114 µM), most hits filed as inhibitors. hit rate 4.4% among 360,000. AID 504333, 2011; further: nearly all actives have a fitted effect of over 60% in size
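Multi-concentration screen (max 110 uM) measuring displacement of acetylated histone H3 peptide from BAZ2B by AlphaScreen, using 50 nM protein, 50 nM peptide and 10 ug/mL streptavidin donor plus Ni-chelate acceptor beads.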
HP1b chromo inh: HTS for Inhibitors of HP1-beta Chromodomain Interactions with Methylated Histone Tails. AlphaScreen HP1-beta / biotin-H3K9me3 peptide binding. hit rate 0.56% among 390,000. Potency, µM (titrated, usually from 114 µM), most hits filed as inhibitors; further: nearly all actives have a fitted effect of over 70% in size
Target sequence (P83916 whole entry, looked up): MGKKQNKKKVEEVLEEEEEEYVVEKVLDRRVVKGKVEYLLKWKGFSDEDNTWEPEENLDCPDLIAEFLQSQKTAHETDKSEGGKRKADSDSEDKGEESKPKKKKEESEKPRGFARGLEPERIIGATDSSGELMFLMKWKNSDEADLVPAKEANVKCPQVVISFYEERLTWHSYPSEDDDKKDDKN
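HP1-beta protein (50 nM final) preincubated 30 min at room temperature with biotinylated H3(1-18)K9me3 peptide (50 nM) in PBS pH 7.4, 0.01% Tween-20, then compound added for 30 min. AlphaScreen streptavidin donor/nickel chelate acceptor beads (10 ug/mL final), 30 min dark, luminescence read.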
Sfp PPTase inh: qHTS Assay for Inhibitors of Bacillus subtilis Sfp phosphopantetheinyl transferase (PPTase) | Biochemical Sfp PPTase activity, qHTS | Potency, µM, actives largely listed as inhibitors | hit rate 3.5% among 310,000 | AID 1490, 2009;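 further: the enzyme is Sfp with the accession as filed and its product quenches rhodamine fluorescence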
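Reaction rates are the 30-min fluorescence difference (ex 525, em 598 nm) in wells containing 15 nM Sfp, 5 uM rhodamine-CoA and 12.5 uM BHQ-2-YbbR at pH 7.6 with 10 mM MgCl2.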
G9a block: qHTS Assay for Inhibitors of Histone Lysine Methyltransferase G9a | Histone-lysine N-methyltransferase EHMT2 (Homo sapiens), Q96KQ7 | G9a H3K9 monomethylation, AlphaScreen, 2 h | Potency, µM (doses to about 102 µM), usual class: inhibitors | hit rate 8.8% among 350,000 | AID 504332, 2011; further: nearly all actives have a fitted effect of over 75% in size
Target sequence (Q96KQ7 913-1193 limits assumed): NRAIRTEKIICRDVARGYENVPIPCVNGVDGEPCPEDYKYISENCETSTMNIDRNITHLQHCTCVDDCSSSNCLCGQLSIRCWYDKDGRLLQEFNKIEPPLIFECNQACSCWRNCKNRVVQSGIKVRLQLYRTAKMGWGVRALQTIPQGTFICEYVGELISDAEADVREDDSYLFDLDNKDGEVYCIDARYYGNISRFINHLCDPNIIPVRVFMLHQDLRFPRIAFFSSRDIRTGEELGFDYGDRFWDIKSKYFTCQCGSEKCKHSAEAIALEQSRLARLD
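Enzyme 20 nM + cpd, 15 min RT; add b-H3K9 pep 500 nM / SAM 20 uM; 2 h RT; anti-H3K9me1 Ab 0.5 ug/mL + SA donor / anti-rabbit acceptor beads 20 ug/mL each, 10 min; AlphaScreen read.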
JMJD2A Tudor inh: qHTS Assay for Inhibitors of JMJD2A-Tudor Domain. Lysine-specific demethylase 4A (Homo sapiens), O75164. AlphaScreen JMJD2A-Tudor / H3K4me3 peptide binding. Potency, µM (titrated, usually from 114 µM), most hits filed as inhibitors. hit rate 4.4% among 390,000. AID 504339, 2011; further: nearly all actives have a fitted effect of over 50% in size
ALOX12 inh: Primary qHTS assay for inhibitors of human arachidonate 12S-lipoxygenase (ALOX12): Round 2; Polyunsaturated fatty acid lipoxygenase ALOX12 (Homo sapiens), P18054; hit rate 1.1% among 580,000; purified 12hLO, xylenol orange hydroperoxide absorbance; Potency, µM (doses to about 108 µM), actives largely listed as inhibitors
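Hydroperoxide product was detected by ferrous iron/xylenol orange as the 573 to 405 nm absorbance ratio. Arachidonic acid at 40 uM (final) was turned over for 30 min at room temperature by 150 nM human 12hLO, pH 7.0 Hepes buffer, after 15 min compound preincubation.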
Of the large screens only hits and unclear results are named; the others gave an inactive call; ! = not active in a repeat. Most compounds without a hit are left out; they make up all but 8.7% or so of the library. The call rests on the fitted dose curve; in most records, active means well fitted curve in the direction sought with a large enough effect; inconclusive means small, poorly fitted or top-dose-only effect, or another doubt; inactive means no such curve, though single readings can be large; an effect the other way counts as inactive or inconclusive.

S=C(c1ccccc1)N1CCN(c2ccccc2)CC1	HP1b chromo inh inconclusive (no result: BAZ2B inh, Sfp PPTase inh, G9a block)
O=C(CSc1nccc(=O)[nH]1)c1c[nH]c2ccccc12	none (no result: G9a block)
Cc1[nH]c2ccc(F)cc2c(=O)c1SC(F)(F)C(F)C(F)(F)F (centres undefined)	G9a block 32µM
CCOc1ccc(-c2csc(/C(C#N)=C\c3ccc(O)c([N+](=O)[O-])c3)n2)cc1	BAZ2B inh 7.1µM, HP1b chromo inh 35µM, Sfp PPTase inh 79µM, G9a block inconclusive, JMJD2A Tudor inh 22µM
O=C(O)C1Oc2cc3ccccc3cc2O1	HP1b chromo inh inconclusive, G9a block 45µM, JMJD2A Tudor inh inconclusive
Cc1nc2cc(F)ccc2cc1C(=O)N1CCCC(C)CC1 (centres undefined)	none (no result: BAZ2B inh, HP1b chromo inh, Sfp PPTase inh, G9a block, JMJD2A Tudor inh)
COc1cc(C2C=C(C34CC5CC(CC(C5)C3)C4)NC(=S)N2)cc(OC)c1OC (centres undefined)	none
NC(=O)CSc1nnc(-c2ccco2)n1N	none
O=S(=O)(c1ccc2nc(N3CCN(c4ccccc4F)CC3)ccc2c1)N1CCCCC1	G9a block 18µM, ALOX12 inh inconclusive
COc1cc([N+](=O)[O-])cc(/C=N/NC(=O)Cn2nc(C)cc2C)c1O	BAZ2B inh 71µM, JMJD2A Tudor inh 79µM
CN1C(=O)CO[C@H](c2ccc(NC(=O)CCc3ccccc3)cc2)[C@H]1CO	none (no result: BAZ2B inh, HP1b chromo inh, Sfp PPTase inh, G9a block, JMJD2A Tudor inh)
CC1Cc2ccccc2N1Cc1nc2scc(-c3cccs3)c2c(=O)[nH]1 (centres undefined)	G9a block 44.7µM, ALOX12 inh inconclusive
C=CCc1ccc(OCCOCCNCCCC)c(OC)c1	BAZ2B inh 50µM, HP1b chromo inh inconclusive, Sfp PPTase inh inconclusive, G9a block inconclusive, JMJD2A Tudor inh 4µM, ALOX12 inh inconclusive
O=C1/C(=C/c2ccc(O)cc2)SC(=S)N1CC1CCCO1 (centres undefined)	BAZ2B inh inconclusive, G9a block inconclusive, JMJD2A Tudor inh inconclusive
Cc1ccc2nc(N(CCN(C)C)C(=O)c3ccc4ccccc4c3)sc2c1	BAZ2B inh inconclusive, Sfp PPTase inh inconclusive, G9a block 40µM, JMJD2A Tudor inh 45µM (no result: ALOX12 inh)
Cc1nn(C)c(C)c1C1Nc2ccccc2C(=O)N1O (centres undefined)	G9a block 13µM
C#CCOCCOCCOCCNc1nc(N2CCOCC2)nc(N2CCN(C(=O)[C@H](CCC(=O)O)n3cc(C(N)[C@H](C)CC)nn3)CC2)n1 (some centres undefined)	JMJD2A Tudor inh 40µM
COc1cccc(CC(=O)N2CCCC(CN3CCCC3)CC2)c1 (centres undefined)	none (no result: BAZ2B inh, HP1b chromo inh, Sfp PPTase inh, G9a block, JMJD2A Tudor inh)
CN(C(=O)c1ccccc1)N(C)C(=O)c1ccccc1	none (no result: BAZ2B inh, HP1b chromo inh, Sfp PPTase inh, G9a block, JMJD2A Tudor inh)
CCCOc1ccccc1NC(=O)c1cc2cccc(OC)c2oc1=O	none (no result: BAZ2B inh, HP1b chromo inh, Sfp PPTase inh, G9a block, JMJD2A Tudor inh)
S=C(NCCc1ccccc1)Nc1ccc(Br)cn1	BAZ2B inh inconclusive, G9a block 7.1µM, ALOX12 inh inconclusive
CCOC(=O)C(=O)NNc1ccc(Cl)cc1	G9a block inconclusive, ALOX12 inh inconclusive
CCOc1cccc(C=Nc2cc(C)cc(C)c2O)c1O	BAZ2B inh inconclusive, G9a block inconclusive, JMJD2A Tudor inh 18µM, ALOX12 inh inconclusive
COc1ccc(N2CCN(C(=O)c3cn(C)c(=O)c4c3c3ccccc3n4C)CC2)cc1	BAZ2B inh 44.7µM, G9a block 31.6µM, JMJD2A Tudor inh inconclusive, ALOX12 inh inconclusive
CCc1ccc2c(c1)C1(NN=C(c3ccc(C)cc3)S1)C(=O)N2 (centres undefined)	BAZ2B inh 7.9µM, HP1b chromo inh 18µM, G9a block 28µM, JMJD2A Tudor inh 50µM, ALOX12 inh inconclusive
COC(=O)N/N=C/c1ccc(OC(=O)/C=C/c2ccco2)cc1	BAZ2B inh 70.8µM, JMJD2A Tudor inh inconclusive, ALOX12 inh inconclusive (no result: G9a block)
CC(C)C(OC(=O)Cc1c[nH]c2ccccc12)C(=O)NC(N)=O (centres undefined)	none (no result: BAZ2B inh, HP1b chromo inh, Sfp PPTase inh, G9a block, JMJD2A Tudor inh)
Cc1cc(OCCOc2cccc3cccnc23)cc(C)c1Cl	Sfp PPTase inh inconclusive, ALOX12 inh inconclusive
COC(=O)c1sccc1NC(=O)c1cccnc1	JMJD2A Tudor inh 89µM
COC[C@@H]1CN(Cc2cnn(C)c2C)C[C@H]1C(=O)NC1CC1	none (no result: BAZ2B inh, HP1b chromo inh, Sfp PPTase inh, G9a block, JMJD2A Tudor inh)
CNCCNS(=O)(=O)c1cccc2cnccc12	G9a block 30µM (no result: BAZ2B inh, HP1b chromo inh, JMJD2A Tudor inh)
COC(=O)C(Sc1nc(C)cc(C)c1C#N)c1ccccc1 (centres undefined)	none
O=C(COC(=O)C1Cc2ccccc2CN1C(=O)c1ccccc1)Nc1ccc(SC(F)F)cc1 (centres undefined)	HP1b chromo inh inconclusive, G9a block 79µM
C=CCn1c(=O)c2ccccc2n2c(=S)[nH]nc12	G9a block 7.9µM, JMJD2A Tudor inh 7.9µM, ALOX12 inh inconclusive
Cc1ccc2nc(CCc3ccc(N)cc3)[nH]c2c1	BAZ2B inh inconclusive, G9a block 35µM, JMJD2A Tudor inh inconclusive
CCc1nncn1C1CCN(C(=O)c2cccc(Cl)c2)CC1	none (no result: BAZ2B inh, HP1b chromo inh, Sfp PPTase inh, G9a block, JMJD2A Tudor inh)
COC(=O)C1=C(C)N(Cc2ccccc2)C(=NCCc2c[nH]c3ccccc23)N[C@H]1c1cccc(F)c1	JMJD2A Tudor inh inconclusive, ALOX12 inh inconclusive (no result: BAZ2B inh, Sfp PPTase inh, G9a block)
CC(/C=C/c1ccco1)=N\NC(=O)c1cccc(Cl)c1	Sfp PPTase inh inconclusive
